Measured values as given in PubChem BioAssay (NCI).
Compounds without any hit were thinned out: in the full panel of roughly 79,000, 15% have a hit. Activity calls are given as the source filed them. Cut-off read from the data, not from the text of the source: active = growth inhibition above about 70%; inactive = the rest.

Columns and labels:
[1] = NCI Yeast Anticancer Drug Screen. Data for the rad52 strain (AID 147);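 note: 0% = growth of vehicle-treated control cultures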; details: S. cerevisiae rad52 mutant growth inhibition, stronger effect = higher value
Method in brief: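 Growth of repair-deficient yeast cells was compared between compound-treated and vehicle-treated cultures to give percent inhibition.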

[2] = NCI Yeast Anticancer Drug Screen. Data for the wt1 strain (AID 149);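 note: 0% = growth of vehicle-treated wt1 cultures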; details: S. cerevisiae wt1 strain (SPY 50644) growth inhibition, stronger effect = higher value
Method in brief: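 Readout: yeast growth inhibition, normalised to vehicle controls, in the wt1 strain exposed to test compounds.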

[3] = NCI Yeast Anticancer Drug Screen. Data for the rad50EPP+ strain (AID 151);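 note: 0% = growth of vehicle-treated control cultures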; details: S. cerevisiae rad50 mutant strain, stronger effect = higher value
Method in brief: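 Measured: growth inhibition of rad50EPP+ yeast. Reference: vehicle-treated controls. Screen uses strains with defined genetic alterations in DNA damage repair or cell cycle control.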

[4] = NCI Yeast Anticancer Drug Screen. Data for the rad50 strain (AID 155);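 note: 0% = growth of vehicle-only cultures of the same strain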; details: S. cerevisiae rad50 strain growth inhibition, stronger effect = higher value
Method in brief: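 Compounds were tested on a yeast strain with an engineered DNA damage repair alteration; the reported value is growth inhibition normalised to vehicle treatment.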

[5] = NCI Yeast Anticancer Drug Screen. Data for the rad14 strain (AID 159);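 note: 0% = growth of vehicle-treated control cultures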; details: S. cerevisiae rad14 strain growth inhibition, stronger effect = higher value
Method in brief: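 Compound-treated yeast with a defined DNA-repair lesion; growth inhibition normalised to vehicle-treated cultures.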

[6] = NCI Yeast Anticancer Drug Screen. Data for the sgs1 mgt1 strain (AID 161);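 note: 0% = growth of cultures given vehicle only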; details: S. cerevisiae sgs1 mgt1 strain, stronger effect = higher value
Method in brief: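 Growth of a repair-deficient yeast mutant was monitored after compound treatment and expressed as inhibition relative to vehicle-treated cultures.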

[7] = NCI Yeast Anticancer Drug Screen. Data for the CLN2oe strain (AID 163);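 note: 0% = growth of vehicle-only control cultures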; details: S. cerevisiae CLN2oe strain, stronger effect = higher value
Method in brief: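 Cells of an engineered yeast line with disturbed cell-cycle regulation are treated with compound. Inhibition of growth is then calculated relative to the vehicle-treated reference.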

[8] = NCI Yeast Anticancer Drug Screen. Data for the cln2 rad14 strain (AID 165);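 note: 0% = growth equal to vehicle treated cultures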; details: S. cerevisiae cln2 rad14 strain, stronger effect = higher value
Method in brief: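 Strain: cln2 rad14 yeast, altered in cell cycle control and DNA damage repair. Read-out: growth inhibition vs vehicle.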

[9] = NCI Yeast Anticancer Drug Screen. Data for the bub3 strain (AID 167); details: S. cerevisiae bub3 mutant strain, stronger effect = higher value
Method in brief: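 Growth of a checkpoint-deficient yeast mutant is measured after compound exposure. Values represent inhibition relative to vehicle.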

[10] = NCI Yeast Anticancer Drug Screen. Data for the wt2 strain (AID 169);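 note: 0% = growth of vehicle-treated yeast cultures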; details: S. cerevisiae wt2 strain growth inhibition, stronger effect = higher value
Method in brief: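 Growth of compound-treated yeast is measured and expressed as inhibition relative to vehicle-only controls.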

[11] = NCI Yeast Anticancer Drug Screen. Data for the mlh1 strain (AID 171);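 note: 0% = growth of vehicle-treated control cultures of the same strain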; details: S. cerevisiae mlh1 strain growth inhibition, stronger effect = higher value
Method in brief: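 Test agents were incubated with yeast bearing a defined DNA damage repair or cell cycle control alteration; values are growth inhibition normalised to vehicle-treated cultures.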

[12] = NCI Yeast Anticancer Drug Screen. Data for the sgs1 strain (AID 173);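 note: 0% = growth of vehicle-only control cultures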; details: S. cerevisiae sgs1 mutant, stronger effect = higher value
Method in brief: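 Strain with an altered DNA repair or cell cycle pathway exposed to compound. Growth then measured. Value = inhibition versus vehicle control.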

[13] = NCI Yeast Anticancer Drug Screen. Data for the mlh1 rad18 strain (AID 175); details: S. cerevisiae mlh1 rad18 strain growth inhibition, stronger effect = higher value
Method in brief: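 A repair-deficient yeast strain is exposed to test compound, and growth is scored relative to vehicle-treated controls.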

[14] = NCI Yeast Anticancer Drug Screen. Data for the rad18 strain (AID 177); details: S. cerevisiae rad18 mutant growth inhibition, stronger effect = higher value
Method in brief: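 DNA-repair-defective yeast; compound treatment; growth inhibition scored against vehicle.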

[15] = NCI Yeast Anticancer Drug Screen. Data for the mec2-1 strain (AID 157); details: S. cerevisiae mec2-1 strain, stronger effect = higher value
Method in brief: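 Compounds were applied to mec2-1 yeast cells. Their growth was then compared with that of vehicle-treated cultures to give growth inhibition.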

[16] = at 5.0 µM (retest, dose inferred, filed as 0.5)
[17] = at 50.0 µM (retest, dose inferred, filed as 5.0)

Measured: growth inhibition

CN=C(N)N/N=C(\C)c1ccc2oc3ccc(/C(C)=N/NC(N)=NC)cc3c2c1
inactive: [1]; at 1.2 µM 11% | [1]; at 3.7 µM 28% | [2]; at 1.2 µM -8% | [2]; at 3.7 µM -21% | [2]; at 11.0 µM 11% | [3]; at 1.2 µM -17% | [3]; at 3.7 µM 23% | [4]; at 1.2 µM 34% | [4]; at 3.7 µM 64% | [5]; at 1.2 µM 4% | [5]; at 3.7 µM -18% | [5]; at 11.0 µM 43% | [6]; [16] 56% | [7]; at 1.2 µM -66% | [7]; at 3.7 µM -74% | [7]; at 11.0 µM 20% | [8]; [16] 13% | [9]; at 1.2 µM -14% | [9]; at 3.7 µM -24% | [9]; [16] 37% | [9]; at 11.0 µM 2% | [10]; at 1.2 µM -4% | [10]; at 3.7 µM 2% | [11]; at 1.2 µM -23% | [11]; at 3.7 µM -24% | [11]; at 11.0 µM 35% | [12]; at 1.2 µM -21% | [12]; at 3.7 µM -14% | [12]; at 11.0 µM 37% | [13]; [16] 54% | [14]; at 1.2 µM -13% | [14]; at 3.7 µM -13%
active: [1]; at 11.0 µM 88% | [1]; at 33.0 µM 98% | [1]; at 100.0 µM 98% | [2]; at 33.0 µM 98% | [2]; at 100.0 µM 98% | [3]; at 11.0 µM 70% | [3]; at 33.0 µM 96% | [3]; at 100.0 µM 98% | [4]; [16] 81% | [4]; at 11.0 µM 92% | [4]; at 33.0 µM 98% | [4]; [17] 98% | [4]; at 50.0 µM 90% | [4]; at 100.0 µM 98% | [5]; at 33.0 µM 98% | [5]; at 100.0 µM 98% | [6]; [17] 99% | [6]; at 50.0 µM 90.4% | [7]; at 33.0 µM 97% | [7]; at 100.0 µM 98% | [8]; [17] 98% | [8]; at 50.0 µM 91.8% | [9]; at 33.0 µM 97% | [9]; [17] 99% | [9]; at 50.0 µM 89.2% | [9]; at 100.0 µM 98% | [10]; at 11.0 µM 95% | [10]; at 33.0 µM 98% | [10]; at 100.0 µM 98% | [11]; at 33.0 µM 98% | [11]; at 100.0 µM 98% | [12]; at 33.0 µM 98% | [12]; at 100.0 µM 98% | [13]; [17] 98% | [13]; at 50.0 µM 87.5% | [14]; at 11.0 µM 70% | [14]; at 33.0 µM 98% | [14]; at 100.0 µM 98%

O=C1c2ccccc2C(=O)c2cc(S(=O)(=O)Nc3ccccc3)ccc21
inactive: [1]; at 1.2 µM 0% | [1]; at 3.7 µM 7% | [1]; at 11.0 µM 16% | [1]; at 33.0 µM 26% | [1]; at 100.0 µM 19% | [2]; at 1.2 µM 5% | [2]; at 3.7 µM 9% | [2]; at 11.0 µM 8% | [2]; at 33.0 µM 9% | [2]; at 100.0 µM 4% | [4]; at 1.2 µM 1% | [4]; at 3.7 µM 7% | [4]; [16] 60% | [4]; at 11.0 µM 11% | [4]; at 33.0 µM 23% | [4]; [17] 49% | [4]; at 100.0 µM 22% | [15]; at 1.2 µM -1% | [15]; at 3.7 µM 5% | [15]; [16] 33% | [15]; at 11.0 µM 12% | [15]; at 33.0 µM 21% | [15]; [17] 61% | [15]; at 100.0 µM 19% | [5]; at 1.2 µM -1% | [5]; at 3.7 µM 1% | [5]; at 11.0 µM 7% | [5]; at 33.0 µM 12% | [5]; at 100.0 µM 11% | [6]; [16] 51% | [6]; [17] 61% | [7]; at 1.2 µM -6% | [7]; at 3.7 µM -15% | [7]; at 11.0 µM 5% | [7]; at 33.0 µM 7% | [7]; at 100.0 µM 2% | [8]; [16] 22% | [8]; [17] 37% | [9]; at 1.2 µM 0% | [9]; at 3.7 µM 4% | [9]; [16] 58% | [9]; at 11.0 µM 24% | [9]; at 33.0 µM 33% | [9]; at 100.0 µM 25% | [10]; at 1.2 µM 3% | [10]; at 3.7 µM 6% | [10]; at 11.0 µM 9% | [10]; at 33.0 µM 14% | [10]; at 100.0 µM 8% | [11]; at 1.2 µM 0% | [11]; at 3.7 µM 2% | [11]; at 11.0 µM 10% | [11]; at 33.0 µM 14% | [11]; at 100.0 µM 12% | [14]; at 1.2 µM 0% | [14]; at 3.7 µM 2% | [14]; at 11.0 µM 9% | [14]; at 33.0 µM 19% | [14]; at 100.0 µM -78%
active: [4]; at 50.0 µM 96.2% | [15]; at 50.0 µM 91.4% | [6]; at 50.0 µM 96.2% | [8]; at 50.0 µM 92.2% | [9]; [17] 84% | [9]; at 50.0 µM 96.1% | [13]; [16] 77% | [13]; [17] 75% | [13]; at 50.0 µM 97.7%
